Laboratory results published in PubChem BioAssay (NCI).
This is part of a sample that, as a whole, favours compounds with a hit. Of some 79,000 tested, about 15% had one in any assay. Calls of active or inactive are those of the source. No stated cut-off is given here; in the data, active means growth inhibition above about 70%; inactive means the rest.

Key:
[1] = NCI Yeast Anticancer Drug Screen. Data for the mec2-1 strain (AID 157); conditions: S. cerevisiae mec2-1 strain, stronger effect = higher value
How it was run: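 mec2-1 yeast strain, carrying an alteration in DNA damage repair or cell cycle control, was exposed to compounds; growth inhibition was measured relative to vehicle-treated controls.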

[2] = NCI Yeast Anticancer Drug Screen. Data for the sgs1 mgt1 strain (AID 161);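 further: 0% = growth of cultures given vehicle only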; conditions: S. cerevisiae sgs1 mgt1 strain, stronger effect = higher value
How it was run: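 Compounds are added to genetically altered yeast, and growth is compared with cultures given vehicle alone to give percent inhibition.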

[3] = NCI Yeast Anticancer Drug Screen. Data for the CLN2oe strain (AID 163);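 further: 0% = growth of vehicle-only control cultures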; conditions: S. cerevisiae CLN2oe strain, stronger effect = higher value
How it was run: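 Yeast cells carrying a defined cell-cycle control alteration were exposed to test compounds. Growth inhibition was scored against vehicle-treated control cultures.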

[4] = NCI Yeast Anticancer Drug Screen. Data for the cln2 rad14 strain (AID 165);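 further: 0% = growth equal to vehicle treated cultures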; conditions: S. cerevisiae cln2 rad14 strain, stronger effect = higher value
How it was run: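 Yeast carrying cln2 and rad14 alterations (cell cycle control and DNA damage repair) were exposed to compounds. Growth inhibition was measured against vehicle-treated controls.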

[5] = NCI Yeast Anticancer Drug Screen. Data for the bub3 strain (AID 167); conditions: S. cerevisiae bub3 mutant strain, stronger effect = higher value
How it was run: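 Screening used yeast with an engineered genetic alteration affecting cell cycle control. Compound-exposed cultures were compared with vehicle cultures, and reduced growth was taken as inhibition.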

[6] = NCI Yeast Anticancer Drug Screen. Data for the wt2 strain (AID 169);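 further: 0% = growth of vehicle-treated yeast cultures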; conditions: S. cerevisiae wt2 strain growth inhibition, stronger effect = higher value
How it was run: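 Yeast cells were exposed to test compounds, and growth inhibition was measured relative to vehicle-treated controls.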

[7] = NCI Yeast Anticancer Drug Screen. Data for the sgs1 strain (AID 173);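 further: 0% = growth of vehicle-only control cultures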; conditions: S. cerevisiae sgs1 mutant, stronger effect = higher value
How it was run: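 Yeast mutant strains carrying defined defects in DNA damage repair or cell cycle control were exposed to test compounds. Growth inhibition was scored against vehicle-treated controls.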

[8] = NCI Yeast Anticancer Drug Screen. Data for the mlh1 rad18 strain (AID 175); conditions: S. cerevisiae mlh1 rad18 strain growth inhibition, stronger effect = higher value
How it was run: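 Growth inhibition of the yeast strain was measured after compound exposure and expressed relative to vehicle-treated controls. The strain carries defined defects in DNA damage repair.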

[9] = NCI Yeast Anticancer Drug Screen. Data for the rad18 strain (AID 177); conditions: S. cerevisiae rad18 mutant growth inhibition, stronger effect = higher value
How it was run: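 Yeast carrying a defined DNA damage repair alteration were exposed to compounds. Growth inhibition was expressed relative to vehicle-treated controls.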

[10] = NCI Yeast Anticancer Drug Screen. Data for the rad52 strain (AID 147);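 further: 0% = growth of vehicle-treated control cultures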; conditions: S. cerevisiae rad52 mutant growth inhibition, stronger effect = higher value
How it was run: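 Yeast strain carrying a DNA damage repair alteration was exposed to test compounds. Growth inhibition was measured relative to vehicle-treated controls.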

[11] = NCI Yeast Anticancer Drug Screen. Data for the wt1 strain (AID 149);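 further: 0% = growth of vehicle-treated wt1 cultures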; conditions: S. cerevisiae wt1 strain (SPY 50644) growth inhibition, stronger effect = higher value
How it was run: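 Using yeast strain wt1, compound-induced growth inhibition was determined against vehicle-treated cultures.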

[12] = NCI Yeast Anticancer Drug Screen. Data for the rad50EPP+ strain (AID 151);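 further: 0% = growth of vehicle-treated control cultures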; conditions: S. cerevisiae rad50 mutant strain, stronger effect = higher value
How it was run: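 Yeast strain carrying rad50 alteration (rad50EPP+) exposed to compounds; growth inhibition measured relative to vehicle-treated controls.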

[13] = NCI Yeast Anticancer Drug Screen. Data for the mgt1 strain (AID 153); conditions: S. cerevisiae mgt1 mutant growth inhibition, stronger effect = higher value
How it was run: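 Yeast mgt1 strain (DNA repair/cell-cycle alteration panel) exposed to compounds; growth inhibition measured relative to vehicle-treated controls.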

[14] = NCI Yeast Anticancer Drug Screen. Data for the rad50 strain (AID 155);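 further: 0% = growth of vehicle-only cultures of the same strain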; conditions: S. cerevisiae rad50 strain growth inhibition, stronger effect = higher value
How it was run: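 Relative growth inhibition (compound vs vehicle) was measured in yeast with a defined repair-gene alteration.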

[15] = NCI Yeast Anticancer Drug Screen. Data for the mlh1 strain (AID 171);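 further: 0% = growth of vehicle-treated control cultures of the same strain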; conditions: S. cerevisiae mlh1 strain growth inhibition, stronger effect = higher value
How it was run: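 Yeast carrying a defined genetic alteration in DNA damage repair or cell cycle control were exposed to test compounds. Growth inhibition was measured relative to vehicle-treated controls.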

[16] = at 5.0 µM (retest, dose inferred, filed as 0.5)
[17] = at 50.0 µM (retest, dose inferred, filed as 5.0)

Measured: growth inhibition

CCC(=O)c1cc(C(=O)C(=S)SC)cc(C(=O)C(=S)SC)c1
active: [1]; at 11.0 µM 98% | [1]; at 33.0 µM 98% | [1]; [17] 96% | [1]; at 50.0 µM 86.8% | [1]; at 100.0 µM 95% | [2]; [17] 96% | [2]; at 50.0 µM 85.3% | [3]; at 11.0 µM 96% | [3]; at 33.0 µM 98% | [3]; at 100.0 µM 91% | [4]; at 50.0 µM 88.7% | [5]; at 11.0 µM 98% | [5]; at 33.0 µM 98% | [5]; at 50.0 µM 86.7% | [5]; at 100.0 µM 91% | [6]; at 11.0 µM 98% | [6]; at 33.0 µM 98% | [6]; at 100.0 µM 94% | [7]; at 11.0 µM 98% | [7]; at 33.0 µM 98% | [7]; at 100.0 µM 95% | [8]; [17] 96% | [8]; at 50.0 µM 86.8% | [9]; at 11.0 µM 97% | [9]; at 33.0 µM 98% | [9]; at 100.0 µM 94%
inactive: [1]; [16] 56% | [2]; [16] 22% | [3]; at 1.2 µM 28% | [3]; at 3.7 µM 69% | [4]; [16] -3% | [4]; [17] 37% | [5]; at 1.2 µM 6% | [5]; at 3.7 µM 44% | [5]; [16] 35% | [5]; [17] 68% | [6]; at 1.2 µM 19% | [6]; at 3.7 µM 59% | [7]; at 1.2 µM 27% | [7]; at 3.7 µM 62% | [8]; [16] 42% | [9]; at 1.2 µM -6% | [9]; at 3.7 µM 49%

C=C1CC(CCCl)(c2ccccc2)OC1=O (stereo unspecified)
active: [10]; at 33.0 µM 88% | [10]; at 100.0 µM 99% | [11]; at 33.0 µM 84% | [11]; at 100.0 µM 98% | [12]; at 100.0 µM 92% | [13]; at 11.0 µM 78% | [13]; at 33.0 µM 98% | [13]; at 100.0 µM 99% | [14]; at 33.0 µM 91% | [14]; [17] 94% | [14]; at 50.0 µM 92.5% | [14]; at 100.0 µM 98% | [1]; at 33.0 µM 93% | [1]; [17] 98% | [1]; at 50.0 µM 93.5% | [1]; at 100.0 µM 99% | [2]; [17] 96% | [2]; at 50.0 µM 93.5% | [3]; at 33.0 µM 85% | [3]; at 100.0 µM 98% | [4]; [17] 93% | [4]; at 50.0 µM 90.9% | [5]; at 11.0 µM 76% | [5]; at 33.0 µM 96% | [5]; [17] 98% | [5]; at 50.0 µM 92.4% | [5]; at 100.0 µM 99% | [15]; at 11.0 µM 82% | [15]; at 33.0 µM 97% | [15]; at 100.0 µM 99% | [7]; at 33.0 µM 96% | [7]; at 100.0 µM 99% | [8]; [17] 98% | [8]; at 50.0 µM 91.2% | [9]; at 33.0 µM 94% | [9]; at 100.0 µM 99%
inactive: [10]; at 1.2 µM -37% | [10]; at 3.7 µM -25% | [10]; at 11.0 µM 17% | [11]; at 1.2 µM -13% | [11]; at 3.7 µM -16% | [11]; at 11.0 µM 25% | [12]; at 1.2 µM 0% | [12]; at 3.7 µM 2% | [12]; at 11.0 µM 19% | [12]; at 33.0 µM 48% | [13]; at 1.2 µM -25% | [13]; at 3.7 µM -3% | [14]; at 1.2 µM 0% | [14]; at 3.7 µM 13% | [14]; [16] 4% | [14]; at 11.0 µM 33% | [1]; at 1.2 µM -4% | [1]; at 3.7 µM 16% | [1]; [16] 13% | [1]; at 11.0 µM 65% | [2]; [16] -8% | [3]; at 1.2 µM 4% | [3]; at 3.7 µM 7% | [3]; at 11.0 µM 24% | [4]; [16] 18% | [5]; at 1.2 µM -6% | [5]; at 3.7 µM 37% | [5]; [16] 37% | [15]; at 1.2 µM 21% | [15]; at 3.7 µM 35% | [7]; at 1.2 µM 4% | [7]; at 3.7 µM 2% | [7]; at 11.0 µM 59% | [8]; [16] 22% | [9]; at 1.2 µM 0% | [9]; at 3.7 µM 13% | [9]; at 11.0 µM 61%
